“And” between values parts separate entries of the source, which are not always exact repeats. Equal entries are not always repeated. The whole screen tested about 16,000 compounds, of which about 5,700 (36%) were called active. Another 24% or so got no clear call; they are omitted. The list shows a part of the results. Unmarked numbers belong to inactive results. Calls come from the whole dose curve; as a rule, active = well fitted curve in the direction sought with a large enough effect; inconclusive = small, poorly fitted or top-dose-only effect, or effect the other way; inactive = no such curve, though single readings can be large or run the other way.
% is set by controls: 0 for no effect and ±100 for the full control effect.

Cytochrome P450 1A2 (Homo sapiens), sequence (P05177 whole entry, looked up): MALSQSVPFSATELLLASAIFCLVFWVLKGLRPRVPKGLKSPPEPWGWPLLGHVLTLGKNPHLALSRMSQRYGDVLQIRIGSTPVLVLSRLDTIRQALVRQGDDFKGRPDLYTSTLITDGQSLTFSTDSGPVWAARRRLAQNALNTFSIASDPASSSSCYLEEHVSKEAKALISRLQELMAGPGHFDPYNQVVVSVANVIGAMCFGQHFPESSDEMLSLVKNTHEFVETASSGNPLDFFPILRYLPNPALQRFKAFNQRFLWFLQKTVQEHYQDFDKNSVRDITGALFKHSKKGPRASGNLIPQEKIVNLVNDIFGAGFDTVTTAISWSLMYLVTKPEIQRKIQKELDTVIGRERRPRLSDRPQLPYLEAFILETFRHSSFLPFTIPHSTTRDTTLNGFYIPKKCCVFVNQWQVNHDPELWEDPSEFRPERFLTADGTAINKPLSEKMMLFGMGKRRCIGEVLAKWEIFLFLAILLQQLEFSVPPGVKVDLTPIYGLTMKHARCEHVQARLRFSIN

This test has as its target Cytochrome P450 1A2 (Homo sapiens) (UniProt P05177). The experiment in a line: Cytochrome panel assay with activity outcomes. Particulars: recombinant CYP, pro-luciferin dealkylation, luminescence, p450-cyp1a2; series mostly up to 57.1 µM; activity, negative = inhibition: at the top concentration.
As to `N[C@H](C(=O)O)[C@H](N)C(=O)O`, the activity, negative = inhibition was -13.3% [at 11.4 µM]. As for `CC(C)(N)C(=O)N[C@@H]1C(=O)N2[C@@H]1SC(C)(C)[C@H]2C(=O)O`, the activity, negative = inhibition was 4.41% [at 2.29 µM]. Take `O=C(O)c1ccc(C(=O)Nc2cccc3ccccc23)c(C(=O)O)c1`: the activity, negative = inhibition is -6.15% [at 2.29 µM]. Consider `Cc1[nH]n(C(C)(C)C)c(=O)c1Sc1ccc(Cl)cc1`, for which the “activity, negative = inhibition” value is -0.437%. What is called AC50 is the concentration giving half of the maximal activity seen. `CN(C)c1ccc(-c2nc(NCCc3cnc[nH]3)c3ccccc3n2)cc1`: the concentration at half-maximal activity (AC50) is 0.631 µM (active). With `O=c1c(CCc2ccccc2)nc2cncnc2n1-c1ccccc1`, the AC50 is 15.8 µM (active). In the case of `Clc1ccccc1CSc1nnc(/C=C/c2ccccc2)o1`, the AC50 was 1.26 µM (active). Turning to `CC/C=C\CC[C@H](OC(=O)c1ccc(Br)cc1)C1=CCCCC1=O`, the activity, negative = inhibition is 1.86% [at 11.4 µM].

In the case of `CCCC(=O)Nc1c(C)n[nH]c1C`, the “activity, negative = inhibition” value is -12.9%. Still for that read-out and setting: under `CSCC[C@H](NC(=O)CC(C)(C)C)c1nc2ccccc2[nH]1` stands -6.75%. As to `Nc1ncnc2c1cnn2-c1ccccc1`, the AC50 is 6.31 µM (active). `CCc1c(C)nc2ccc(Br)cc2c1Cl`: the AC50 is 0.316 µM (active). The same measure, in the same setting: in the case of `CCNc1ncc2ncc(=O)n(C3CC3)c2n1` it was 3.16 µM (active). `CC(=O)OC[C@@H]1O[C@@H](O/N=C2/C[C@@H](O)[C@@H](O)[C@@H]3[C@@H]4C(=O)N(C(C)(C)C)C(=O)[C@H]4CC[C@H]23)[C@H](OC(C)=O)[C@H](OC(C)=O)[C@@H]1OC(C)=O`: the activity, negative = inhibition is -2.28% [at 11.4 µM]. Turning to `COC(=O)N1CCC2(CC1)CCN(C(c1ccccc1)c1ccccc1)CC2`, the “activity, negative = inhibition” value is 1.02%.

Take `Cc1ccc(C(=O)C2CCNCC2)cc1`: the “activity, negative = inhibition” value is -9.47%. The same measure, in the same setting: under `O=C(Cc1ccccc1[N+](=O)[O-])NCc1ccccc1Cl` stands -12.7%.

As for `COc1cc(CNC(=O)CCCC/C=C\C(C)C)ccc1O`, the AC50 was 1.58 µM (active) and 3.16 µM (active). For `CCOC(=O)C1CCN(C(=O)C2CCN(S(=O)(=O)N3CCCC3)CC2)CC1`, the “activity, negative = inhibition” value was 6.04%. With `O=S(=O)(/N=C(/Nc1ccc(F)cc1F)c1ccc(Cl)cc1)c1ccccc1`, the “activity, negative = inhibition” value is 9.3%.

Consider `c1ccc2oc(C3=NCCN3)cc2c1`, for which the AC50 was 5.01 µM (active). With `CC(C)(O)C#Cc1ccc(C(=O)NCc2cccs2)s1`, the AC50 was 15.8 µM (active). With `NCCCCCCCCCCN`, the “activity, negative = inhibition” value was -5.54%. Still for that read-out and setting: in the case of `O=c1n(-c2ccccc2)c(=O)n2n1CC[C@H]1/C(=N\OC[C@@H](O)COCc3ccco3)[C@H]3O[C@@H]3[C@@H](O)[C@@H]12` it was -3.26% [at 11.4 µM] and -7.74% [at 11.4 µM]. Consider `Cc1cccc(CNc2ccnc(-c3ccccc3CN(C)C)n2)c1`, for which the AC50 was 3.16 µM (active). For `Nc1cc(N)nc(SCC(=O)c2ccccc2)n1`, the “activity, negative = inhibition” value was -16.7%. Regarding `O=C(O)c1c[nH]c2cc(OCc3ccccc3)ccc2c1=O`, the activity, negative = inhibition is -19.1% [at 11.4 µM]. Turning to `COc1ccc([N+](=O)[O-])cc1COc1ccc2c(-c3ccccc3)cc(=O)oc2c1`, the “activity, negative = inhibition” value is -13.8%. Consider `N#CCCn1c(=O)c(-c2ccc(F)cc2)nc2cnc(OCc3ccccc3)nc21`, for which the AC50 is 1.58 µM (active). `NS(=O)(=O)c1cc2c(cc1Cl)NC(CSCc1ccccc1)=NS2(=O)=O`: the “activity, negative = inhibition” value was -0.403% [at 25.6 µM]. Take `CCCCOC(=S)NC(=O)c1sc2ccccc2c1Cl`: the AC50 is 2 µM (active). As to `O=C(c1ccccc1)c1ccc(OCCn2cnc3ccccc3c2=O)cc1`, the “activity, negative = inhibition” value is -15.9%.

For `O=C(c1cc(C(F)(F)F)cc(C(F)(F)F)c1)N1CCC[C@@]2(CCN(c3ccncc3)C2)C1`, the “activity, negative = inhibition” value is 5.24%. In the case of `CC(C)NC(=O)N1CCC2(CC1)CCN(C(=O)c1ccncc1)CC2`, the “activity, negative = inhibition” value was -10.1%. Consider `CCN1CCN(C(=O)C2c3cc(OC)c(OC)cc3C(=O)N3CCc4ccccc4C23)CC1` (configuration not stated), for which the “activity, negative = inhibition” value is -26.3%. Still for that read-out and setting: in the case of `CCCc1nnc(NC(=O)Cn2cnc3ccccc3c2=O)s1` it was -10.1%. With `O=c1c2ccccc2nc(-c2ccc(Br)cc2)n1Cc1ccccc1`, the AC50 is 10 µM (active). As for `CN(C)c1ccc(-c2cc(-n3ccnc3)ncn2)cc1`, the AC50 was 0.158 µM (active). In the case of `CS(=O)(=O)N1CCN(c2ccc(C(=O)NC3C4CC5CC(C4)CC3C5)cc2[N+](=O)[O-])CC1` (configuration not stated), the “activity, negative = inhibition” value was 16.8%. Same read-out and setting: in the case of `CCn1c(SC)nnc1C1CCN(S(=O)(=O)c2ccc(OC)cc2)CC1` it was 3.42%. For the molecule `O=[N+]([O-])c1ccc(N2CCCCC2)c(Cl)c1N1CCCCC1`, the AC50 was 2 µM (active). For `O=[N+]([O-])c1cc(Cc2cc([N+](=O)[O-])c3cccnc3c2O)c(O)c2ncccc12`, the activity, negative = inhibition is -31.1% [at 2.29 µM]. On to `COC(=O)C1=C(C)OC(N)=C(C#N)C1c1cc(OC)ccc1OC` (configuration not stated), for which the AC50 was 15.8 µM (active).

For the molecule `CCc1cccc(C)c1NC(=O)CSc1nc2ccc(N3C(=O)c4ccccc4C3=O)cc2s1`, the “activity, negative = inhibition” value was -15.9%. As to `COc1ccc(/C=C(/C#N)C(=O)Nc2cc(C)ccc2C)cc1C(=O)O`, the “activity, negative = inhibition” value is -0.1%. On the same count and under the same terms, in the case of `NCc1ccc(S(N)(=O)=O)cc1` it was -4.42% [at 25.6 µM]. Consider `COc1ccc(CNc2ncncc2-c2cccnc2)c(OC)c1`, for which the AC50 is 3.16 µM (active). Still for that read-out and setting: under `Cn1nc(C(F)(F)F)c(/C=N/OC(=O)c2ccc(Cl)cc2)c1Cl` stands 12.6 µM (active).

For the molecule `O=C(CSc1ccccn1)Nc1nc2ccc(Br)cc2s1`, the AC50 is 2.51 µM (active). As for `O=C(Cc1ccccc1)NC1CCN(S(=O)(=O)c2ccc(C(=O)O)cc2)CC1`, the “activity, negative = inhibition” value was 15.4%. Still for that read-out and setting: under `O=C(O)CCCCn1ccc(=O)[nH]c1=O` stands -6.18% [at 11.4 µM]; under `Cc1cc(N)c2cc(NC(=O)Nc3ccc4nc(C)cc(N)c4c3)ccc2n1`, -1.54% [at 11.4 µM]. On the same count and under the same terms, under `c1ccc2c(CC3=NCCN3)cccc2c1` stands -10.3% [at 25.6 µM]. As for `Cc1nc(Cl)c(C#N)cc1-c1ccccc1`, the AC50 was 1 µM (active). For the molecule `COc1ccc(S(N)(=O)=O)cc1C(=O)NCCCN1CCN(c2cccc(Cl)c2)CC1`, the “activity, negative = inhibition” value is -15%. Still for that read-out and setting: under `COC(=O)c1sccc1NC(=O)c1cc(-c2ccc(C)cc2C)nc2ccccc12` stands -22.7%. On the same count and under the same terms, under `Cc1sc2ccccc2[n+]1CCC(=O)O` stands -3.71% [at 11.4 µM]. As for `NC(=O)Cn1c(=O)n(Cc2ccco2)c(=O)c2c3c(sc21)CCCCC3`, the AC50 was 4.47 µM (active). The same measure, in the same setting: under `O=C(O)CSc1nnc2c3ccccc3c3ccccc3c2n1` stands 0.0794 µM (active).

With `O=C(Nc1ccccc1)N1CC2(CCN(C(=O)c3ccco3)CC2)C1`, the “activity, negative = inhibition” value was 6.85%.

Consider `CCN(CC)C(=O)CSc1nc2ccc(NC(=O)CSc3nnc(COc4ccccc4C)n3C)cc2s1`, for which the “activity, negative = inhibition” value is -15.6%. Regarding `COc1ccccc1N/C(=N/S(=O)(=O)c1ccc(C)cc1)c1ccc(Cl)cc1`, the “activity, negative = inhibition” value was -27.1%. The same measure, in the same setting: in the case of `O=S(=O)(c1ccccc1)N1CCC2(CC1)CN(c1ccccn1)C2` it was -4.84%; in that of `C[C@H]1[C@@H](O)[C@@H](C)\C=C/C=C\C=C/C=C\C=C/C=C\C=C/[C@@H](O[C@H]2O[C@@H](C)[C@@H](O)[C@@H](N)[C@@H]2O)C[C@@H]2O[C@](O)(C[C@@H](O)C[C@@H](O)[C@@H](O)CC[C@@H](O)C[C@@H](O)CC(=O)O[C@H]1C)C[C@@H](O)[C@H]2C(=O)O` (stereo in doubt), -0.696% [at 25.6 µM]. Still for that read-out and setting: under `COC(=O)C/C=C\[C@@H](C)[C@@H](/C=N\O[C@@H](C)CN1CCCc2nc(C)c(C)cc21)OC` stands -0.522% [at 11.4 µM].

For `O=c1c2ccccc2ncn1CCCSc1ccccc1`, the AC50 was 7.08 µM (active). `O=C(Nc1ccc2c(c1)OCCO2)c1cccc2nc3ccccc3nc12`: the AC50 was 2 µM (active). Same read-out and setting: under `COc1cc(NC(=O)COC(=O)c2nc3nc(C)cc(C)n3n2)cc(OC)c1` stands 14.1 µM (active).

For the molecule `Cn1cccc1C(=O)N1CCC2(CCN(Cc3nccs3)CC2)CC1`, the “activity, negative = inhibition” value is -6.85%. On to `O=c1c(-c2cccs2)nc2cnc(N3CCNCC3)nc2n1C1CC1`, for which the AC50 was 2 µM (active). As to `COc1ccc(O[C@H]2C=C[C@@H](c3ccccc3)O[C@H]2COC(=O)CC/C(C)=N\O[C@@H](C)c2cn([C@H](CO)Cc3ccccc3)nn2)cc1`, the activity, negative = inhibition was -0.286% [at 11.4 µM] and -5.55% [at 11.4 µM]. For `COc1ccc(OCC(=O)NNC(=O)c2ccc(-c3ccccc3)cc2)cc1`, the “activity, negative = inhibition” value is -1.81%. As for `NS(=O)(=O)Cc1noc2ccccc12`, the “activity, negative = inhibition” value was -5.73%. With `COc1ccc2oc(C(=O)c3ccccc3)c(N)c2c1`, the AC50 was 1.26 µM (active). Same read-out and setting: under `Fc1ccc([C@H]2CCNC[C@H]2COc2ccc3c(c2)OCO3)cc1` stands 3.16 µM (active). Take `COc1ccccc1CCn1c(=O)c(-c2ccc(Cl)cc2)nc2cncnc21`: the AC50 is 0.631 µM (active).

As for `O=c1c(-c2ccc(F)cc2)nc2cnc(N3CCNCC3)nc2n1-c1ccccc1`, the AC50 is 10 µM (active). On the same count and under the same terms, under `Cc1ccc(CSc2nnc([C@@H]3CCCN3)o2)cc1` stands 15.8 µM (active). With `Cc1[nH]c2ccccc2c1-c1cc(-c2cc(-c3c(C)[nH]c4ccccc34)nc(N)n2)nc(N)n1`, the AC50 is 0.398 µM (active).

For `O=C(NNS(=O)(=O)c1ccc(Cl)cc1)NC1CCCCC1`, the “activity, negative = inhibition” value was 5.14%.

As for `Cc1ccc(C(C2C(=O)CC(C)(C)CC2=O)C2C(=O)CC(C)(C)CC2=O)s1`, the “activity, negative = inhibition” value was -22.3%. As for `COc1ncc2ncc(=O)n(Cc3ccc(F)cc3)c2n1`, the AC50 is 12.6 µM (active). Consider `Cc1cccc(NC(=S)NC(=O)c2cccs2)n1`, for which the AC50 is 0.794 µM (active). Consider `CCCCOC1(c2ccccc2)OC(=O)c2ccccc21` (configuration not stated), for which the “activity, negative = inhibition” value was -28.7%.

On to `CC(C)NC(=O)N1CCCC2(CCN(S(=O)(=O)c3ccccc3)CC2)C1`, for which the “activity, negative = inhibition” value is -2.13%. For the molecule `CCOC(=O)c1cnc2c(cnn2CC)c1NN=C(C)C`, the AC50 is 501 nM (active) and 126 nM (active). Take `Cc1nn(-c2ccccc2)c(C)c1/C=N/NC(=O)c1cc(-c2ccc(Cl)s2)[nH]n1`: the AC50 is 14.1 µM (active). As for `O=C(NCc1n[nH]c(=S)n1-c1ccccc1)c1ccc(S(=O)(=O)N2CCOCC2)cc1`, the “activity, negative = inhibition” value was -2.11%.

`CCOC(=O)C1=C(C)N=C2c3ccccc3C(=O)C2C1c1ccc(Cl)cc1` (configuration not stated): the AC50 was 3.16 µM (active). The same measure, in the same setting: in the case of `CSc1nnc(-c2ccc(Cl)cc2Cl)o1` it was 2.51 µM (active). The same measure, in the same setting: in the case of `COc1cccc(C2=NOC(C(=O)Nc3cccnc3)C2)c1` (configuration not stated) it was 10 µM (active).

For the molecule `COCCn1c(=O)c(-c2ccc(F)cc2)nc2cnc(Oc3ccccc3)nc21`, the AC50 is 0.794 µM (active).

The values are drawn from PubChem BioAssay AID1851 (National Center for Advancing Translational Sciences (NCATS), 2009).
